Experimental data taken from PubChem BioAssay (NCATS).
Inconclusive results are not listed. The list shows a part of the results. Entries that show only a call come without a potency. The source made the active and inactive calls. Calls come from the whole dose curve; as a rule, active = well fitted curve in the direction sought with a large enough effect; inconclusive = small, poorly fitted or top-dose-only effect, or another doubt; inactive = no such curve, though single readings can be large; an effect the other way counts as inactive or inconclusive.

Tests used:
[1] = qHTS screen for small molecules that inhibit ELG1-dependent DNA repair: Hit Confirmation with MMS Viability (AID 624251); conditions: Cell viability with MMS; series mostly up to 46.1 µM;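 note: viability read 16 h after compound addition; nearly all actives have a fitted effect of over 60% in size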
Method in brief: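 Reporter HEK293T cells (ELG1-luc) receive compounds about 5 hours after plating, alongside 10 µM MMS, and are scored for viability by CellTiter-Glo following 16 hours of treatment.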

[2] = biological target: Luciferin 4-monooxygenase (Photinus pyralis) (UniProt P08659); test: qHTS screen for small molecules that inhibit ELG1-dependent DNA repair: Hit Confirmation in Biochemical Luciferin Assay (AID 624253); conditions: purified firefly luciferase, luminescence counter-screen; series mostly up to 57.5 µM; note: potency is the fitted concentration of half-maximal effect
Method in brief: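 Luminescent signal from firefly luciferase acting on its luciferin substrate reagent was recorded with a CCD plate imager after compounds or DMSO had been pinned into the substrate and enzyme added last.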

[3] = biological target: Luciferin 4-monooxygenase (Photinus pyralis) (UniProt P08659); test: Biochemical firefly luciferase enzyme assay for NPC (AID 624030);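 note: purified P. pyralis luciferase at 10 nM with luciferin and ATP substrate; nearly all actives have a fitted effect of over 70% in size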; conditions: purified P. pyralis luciferase, luminescence, 5 min; series mostly up to 58.6 µM
Method in brief: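 Counter-screen for direct inhibition of the luciferase enzyme by approved-drug library compounds, run at 10 nM enzyme in 50 mM Tris acetate (final). Luminescence was read within 5 min of enzyme-buffer addition and normalized to PTC124 versus DMSO (0%).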

Chain of Luciferin 4-monooxygenase (Photinus pyralis) (P08659 whole entry, looked up): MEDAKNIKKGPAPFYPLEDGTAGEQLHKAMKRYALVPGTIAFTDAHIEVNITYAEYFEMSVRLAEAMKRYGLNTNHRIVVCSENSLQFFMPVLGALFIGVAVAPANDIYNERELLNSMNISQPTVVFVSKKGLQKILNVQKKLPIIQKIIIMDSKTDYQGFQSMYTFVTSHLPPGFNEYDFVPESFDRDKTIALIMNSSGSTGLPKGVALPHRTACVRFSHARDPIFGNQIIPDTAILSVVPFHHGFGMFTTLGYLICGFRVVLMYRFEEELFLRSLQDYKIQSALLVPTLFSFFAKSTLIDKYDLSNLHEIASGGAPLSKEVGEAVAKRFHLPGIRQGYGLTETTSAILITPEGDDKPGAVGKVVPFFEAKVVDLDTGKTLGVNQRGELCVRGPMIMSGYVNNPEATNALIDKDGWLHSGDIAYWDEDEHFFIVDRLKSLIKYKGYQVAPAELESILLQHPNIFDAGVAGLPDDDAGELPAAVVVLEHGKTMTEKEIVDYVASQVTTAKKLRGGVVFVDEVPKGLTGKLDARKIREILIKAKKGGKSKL

With NC(=O)c1sc2nc3c(c(-c4ccccc4)c2c1N)CCC3 as the compound, how does the Potency [1] read?
The Potency was “inactive”.

Which results are given for COc1ccc(NC(=O)C2CCC(CNc3c(N4CCCCC4)c(=O)c3=O)CC2)c(OC)c1 (stereo not drawn)?
Potency [1]: inactive; Potency [2]: inactive

Which results are given for Cc1ccc(Nc2nc(N3CCOCC3)nc(N3CCOCC3)n2)cc1Cl?
Potency [1]: inactive; Potency [2]: inactive

With COc1ccc(NC(C)=O)cc1NC(=O)CN1CCN(C2c3ccccc3-c3ccccc32)CC1 as the compound, how does the Potency [1] read?
The Potency was “inactive”.

What about the Potency [2] of the same compound?
The Potency was “inactive”.

Which Potency [3] does the source give for CC(=O)OCC(=O)C1(O)CCC2C3CCC4=CC(=O)CCC4(C)C3(F)C(O)CC21C (stereo not drawn) here?
The Potency was “inactive”.

With Cc1ccc(C(=O)[C@H](C)CN2CCCCC2)cc1 as the compound, how does the Potency [3] read?
Its Potency is “inactive”.

Which Potency [2] does the source give for CS(=O)c1ccc(/C=C2\C=Cc3ccccc32)cc1 (stereo not drawn) here?
The Potency was 1030 nM (active).

For COc1ccc(NC(=O)c2sc3nc(C)nc(N4CCN(c5ccccn5)CC4)c3c2C)c(OC)c1, which Potency [1] is on record?
The Potency was “inactive”.

And the Potency [2]?
The Potency was “inactive”.

For CCOC(=O)c1cccc(NC(=O)C2CCN(c3ncnc4c3nc3n4CCCCC3)CC2)c1, which Potency [1] is on record?
The Potency was “inactive”.
